Rows were chosen to be rich in hits. Some 2% of all compounds tested hit in one or more screens of this group.
APOBEC3G inh: APOBEC3G (human) deaminase inhibition. Q9HC16. recombinant A3G, ssDNA deamination FAM/TAMRA fluorescence. inhibition, % at 20 µM. 330,000 compounds, 0.28% hits. AID 493012;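 active = inhibition of at least 40% at 20 µM, with no more than 30% in the related APOBEC3A deaminase screen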;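 note: plate controls were DMSO wells with A3G for no effect and wells lacking A3G enzyme for full effect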
Target sequence (Q9HC16 whole entry, looked up): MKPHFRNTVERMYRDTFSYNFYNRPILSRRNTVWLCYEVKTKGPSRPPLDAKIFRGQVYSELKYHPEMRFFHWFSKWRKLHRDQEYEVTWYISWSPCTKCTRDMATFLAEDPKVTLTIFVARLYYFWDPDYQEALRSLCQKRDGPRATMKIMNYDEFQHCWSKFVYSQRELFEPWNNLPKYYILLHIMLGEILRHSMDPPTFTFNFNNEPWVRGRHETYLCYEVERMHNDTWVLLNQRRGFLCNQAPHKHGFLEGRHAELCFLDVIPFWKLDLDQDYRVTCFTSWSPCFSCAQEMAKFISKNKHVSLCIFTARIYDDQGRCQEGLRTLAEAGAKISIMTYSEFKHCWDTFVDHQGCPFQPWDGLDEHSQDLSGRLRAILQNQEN
Fh CTSL1 inh: blocks F. hepatica cathepsin L1 in PFM18AAP counter-screen. recombinant F. hepatica cathepsin L1, Z-Leu-Arg-MCA fluorescence. inhibition, % at 5.96 µM. 300,000 compounds, 0.49% hits. AID 1906;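 active = inhibition above the mean of all tested compounds plus 3 SD, set per screening campaign, cut at about 17% in these data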;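 note: 0% = plate median of test compound wells and 100% = 1 µM Z-Phe-Ala-diazomethylketone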
NALP1 inh: blocks the NALP1 inflammasome reconstituted in yeast; AID 2071; S. cerevisiae NALP1/ASC/caspase-1 growth, X-gal OD620, 72 h; inhibition, % at 10 µM; 280,000 compounds, 0.61% hits; in the data active = inhibition mostly above about 24%, no sharp cut-off; inactive = mostly below about 32%
APOBEC3A inh: inhibitors of human APOBEC3A DNA deaminase. P31941. recombinant A3A, FAM/TAMRA ssDNA deamination fluorescence. inhibition, % at 20 µM. 330,000 compounds, 0.41% hits;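 active = at least 40% inhibition at 20 µM here, with at most 30% in a related deaminase screen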;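 note: plate controls were A3A with DMSO for no effect and wells lacking A3A enzyme for full effect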
Target sequence (P31941 whole entry, looked up): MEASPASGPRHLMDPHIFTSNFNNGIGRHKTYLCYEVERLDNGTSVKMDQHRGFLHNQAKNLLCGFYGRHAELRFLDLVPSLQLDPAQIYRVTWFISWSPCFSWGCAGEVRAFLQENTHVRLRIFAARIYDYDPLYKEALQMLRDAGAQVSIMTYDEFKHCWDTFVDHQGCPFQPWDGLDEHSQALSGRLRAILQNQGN
HGIII-sPLA2 inh: Inhibits HGIII-sPLA2 liposome hydrolysis, primary screen | QFRET BODIPY PC-A2 liposome hydrolysis, fluorescence | inhibition, % at 12.2 µM | 370,000 compounds, 0.56% hits;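 active = inhibition above mean plus 3 SD of compounds lying within the high and low control bounds, cut at about 19% in these data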;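 note: 0% = median of test compound wells and 100% = no enzyme DMSO wells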
APOBEC3A confirm: confirmation of human APOBEC3A DNA deaminase inhibitors | shares compounds with APOBEC3A inh | recombinant A3A, ssDNA deaminase UDG fluorescence assay | inhibition, % at 20 µM | 1,400 compounds, 63% hits;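 active = inhibition reaching a set limit, 80% of the first screen's cutoff, at 20 µM in any replicate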;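 note: plate controls were DMSO wells with A3A for no effect and wells lacking A3A enzyme for full effect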
UDG ctr A3A: UDG inhibition in APOBEC3A counter-screen | inhibition, % at 20 µM | UDG counterscreen, FAM/TAMRA uracil oligo fluorescence | 1,000 tested, under 10 active | shares compounds with APOBEC3A inh; call rule not given here
The depositor's hits bear a star.

COC(=O)/C=C1/S/C(=N/NC(=O)c2ccccc2C)NC1=O was read as APOBEC3G inh -6.8, Fh CTSL1 inh 1.6, NALP1 inh -5.3, APOBEC3A inh 53.4*, HGIII-sPLA2 inh 9.6, APOBEC3A confirm 1.9 and UDG ctr A3A -1.6.
Screening COc1ccc(/C=N/OC(=O)Nc2ccccc2OC)cc1 returned APOBEC3G inh -3.0, Fh CTSL1 inh -0.6, NALP1 inh -23.7, APOBEC3A inh 97.2*, HGIII-sPLA2 inh -9.3, APOBEC3A confirm -63.6 and UDG ctr A3A 5.8.
`c1ccc(Cn2ccc3ccc(-c4ccc5ccn(Cc6cccc(Oc7ccccc7)c6)c5c4)cc32)cc1` gave HGIII-sPLA2 inh 19.0.
CCN(CC)S(=O)(=O)c1cccc(C(=O)Nc2ccc(S(=O)(=O)NC3=NCCCCC3)cc2)c1 was read as APOBEC3G inh 3.2, Fh CTSL1 inh -0.6, APOBEC3A inh 55.1*, HGIII-sPLA2 inh -2.2 and APOBEC3A confirm 7.4.
Cc1cccc(-c2cccc3c4c([nH]c23)[C@@H]2C[C@H](N(C)C(=O)Nc3ccccc3)[C@H]([C@H](C)O)C(=O)N2CC4)c1 was read as HGIII-sPLA2 inh -17.8.
Screening CCC(=O)Nc1cccc(-c2nnc(SCC(=O)NCc3ccco3)n2C)c1 returned APOBEC3G inh 21.4, Fh CTSL1 inh -4.0, NALP1 inh 5.7, APOBEC3A inh 46.1*, HGIII-sPLA2 inh 3.1, APOBEC3A confirm 68.5* and UDG ctr A3A 2.8.
For COc1ccc(N2CC(C(=O)Nc3nnc(SCC(=O)NC(C)(C)C)s3)CC2=O)cc1 (centres undefined) the results were APOBEC3G inh 12.0, Fh CTSL1 inh 0.2, NALP1 inh 22.5, APOBEC3A inh 47.6*, HGIII-sPLA2 inh 4.4 and APOBEC3A confirm 8.0.
Screening COc1cccc(-c2nnc3n2N=C(c2ccc(Cl)cc2)CS3)c1 returned HGIII-sPLA2 inh 1.2.
COc1ccc(N=C2NC(=O)/C(=C\c3ccco3)S2)cc1 was read as APOBEC3G inh 26.3, Fh CTSL1 inh 0.2, NALP1 inh 12.3, APOBEC3A inh 64.3*, HGIII-sPLA2 inh -17.5, APOBEC3A confirm 36.2* and UDG ctr A3A -2.0.
`C/C(=N\O)c1c(O)cc(-c2ccccc2)n(-c2ccccc2)c1=O` gave APOBEC3G inh -8.8, Fh CTSL1 inh -2.0, NALP1 inh 5.4, APOBEC3A inh -3.2 and HGIII-sPLA2 inh -0.8.
COc1ccc(C(=O)C2CCN(c3ncnc4sccc34)CC2)cc1 was read as HGIII-sPLA2 inh -5.9.
O=C1C=C(Nc2ccccc2)c2ccccc2C1=O was read as APOBEC3G inh -4.9, NALP1 inh -0.3, APOBEC3A inh -0.6 and HGIII-sPLA2 inh 12.8.
Screening COc1cc(NC(=O)c2cccnc2)ccc1-c1cc2ccccc2oc1=O returned APOBEC3G inh -4.1, Fh CTSL1 inh 5.5, NALP1 inh 16.0, APOBEC3A inh -0.1 and HGIII-sPLA2 inh -14.0.
COc1ccc(N(CC(=O)N2CCc3ccccc3C2)S(C)(=O)=O)cc1Cl was read as APOBEC3G inh 6.1, Fh CTSL1 inh -1.5, NALP1 inh -10.0, APOBEC3A inh 47.2*, HGIII-sPLA2 inh 3.2 and APOBEC3A confirm 12.5.
`N=c1c(-c2nc3ccccc3[nH]2)cc(C(=O)c2cccs2)nn1-c1ccccc1` gave APOBEC3G inh -4.6, Fh CTSL1 inh 3.8, NALP1 inh -19.6 and APOBEC3A inh -1.8.
Screening Cn1cnc(C(=O)N2CCN(C(=O)OC(C)(C)C)CC2)c1C(=O)N1CCN(C(=O)OC(C)(C)C)CC1 returned APOBEC3G inh 8.5, APOBEC3A inh 46.2*, HGIII-sPLA2 inh 7.8, APOBEC3A confirm 64.5* and UDG ctr A3A -0.1.
`CC1(OC(=O)C2CCCC2)C(=O)C=C2C=C3CCCCN3C=C2C1=O` (centres undefined) gave APOBEC3G inh 19.5, Fh CTSL1 inh 12.6, APOBEC3A inh 43.9*, APOBEC3A confirm 22.8* and UDG ctr A3A 2.1.
CCCCCCCCCn1ccc(=N)cc1 was read as APOBEC3G inh -4.7, Fh CTSL1 inh -3.2, NALP1 inh -4.0, APOBEC3A inh -2.1 and HGIII-sPLA2 inh 0.2.
O=C1/C(=C/c2ccco2)SC(=S)N1CC1CCCO1 (centres undefined) was read as APOBEC3G inh 19.4, Fh CTSL1 inh 4.1, NALP1 inh -1.3, APOBEC3A inh 55.6*, HGIII-sPLA2 inh 8.6, APOBEC3A confirm 26.4* and UDG ctr A3A 3.2.
`COC(=O)C[C@H]1CC[C@H]2[C@H](COc3ccc(NC(=O)Nc4ccccc4F)cc3C(=O)N2C)O1` gave HGIII-sPLA2 inh 5.8.
Screening CCOC(=O)c1[nH]c2ccc(OC)cc2c1NC(=O)c1ccc2c(c1)OCO2 returned APOBEC3G inh -7.2, Fh CTSL1 inh -0.9, NALP1 inh 17.0, APOBEC3A inh -4.3 and HGIII-sPLA2 inh -7.8.
COc1ccc(C(=O)N[C@H](C(=O)NCc2cccs2)C(C)C)cc1 was read as APOBEC3G inh -3.9, Fh CTSL1 inh 4.7, NALP1 inh -1.8, APOBEC3A inh 40.2*, HGIII-sPLA2 inh 3.6, APOBEC3A confirm 12.0 and UDG ctr A3A -0.8.
For COc1ccc(N2CCN(C(=O)COc3ccc4ccccc4c3)CC2)cc1 the results were APOBEC3G inh -2.4, Fh CTSL1 inh 2.6, NALP1 inh 35.5, APOBEC3A inh 46.4*, HGIII-sPLA2 inh -6.3, APOBEC3A confirm 1.5 and UDG ctr A3A -1.7.
Cc1ccc2c(c1)-c1c(cnn1CC(=O)NC(C)CCc1ccco1)CO2 (centres undefined) was read as APOBEC3G inh 0.5, Fh CTSL1 inh 0.3, NALP1 inh 27.5, APOBEC3A inh 2.1 and HGIII-sPLA2 inh 3.5.
For C[C@H]1[C@@H](OC(=O)Nc2ccc(C#N)cc2)CC[C@@]23CCCN2C(=O)CCC[C@@H]13 the results were HGIII-sPLA2 inh 3.5.
Screening C[C@H]1c2cccc(O)c2C(=O)C2C(=O)C3(O)C(=O)C(C(N)=O)C(=O)[C@@H](N(C)C)[C@@H]3[C@@H](O)[C@@H]21 (some centres undefined) returned APOBEC3G inh -0.5, APOBEC3A inh 1.9 and HGIII-sPLA2 inh 17.7.
`O=C(COC(=O)c1cc(=O)c2ccccc2o1)Nc1c(F)c(F)c(F)c(F)c1F` gave APOBEC3G inh -1.7, APOBEC3A inh -3.3 and HGIII-sPLA2 inh -1.6.
Screening CCCCSc1nnc(-c2ccc(NC(=O)CCc3ccccc3)cc2)n1C returned APOBEC3G inh -1.8, Fh CTSL1 inh 0.4, NALP1 inh 7.4, APOBEC3A inh -0.2 and HGIII-sPLA2 inh -5.1.
For Cc1ccc2[nH]c(=O)c(CN(c3cccc(C)c3C)S(=O)(=O)c3ccccc3)cc2c1 the results were APOBEC3G inh -7.9, Fh CTSL1 inh 2.0, NALP1 inh 1.6 and APOBEC3A inh -4.0.
`Cc1ccoc1C(=O)NCc1occc1C(=O)O` gave APOBEC3G inh 9.7, Fh CTSL1 inh 0.0, NALP1 inh 19.5, APOBEC3A inh 40.0, HGIII-sPLA2 inh -0.2 and APOBEC3A confirm 28.0.
